Pf Dd2 growth: P. falciparum Dd2 growth inhibitors, primary screen, SYBR Green fluorescence, single dose replicates; 72 h; hits give low values; activity change, % at 10 µM; 2.3% of 94,000 active; AID 1159554, 2015; in the data active = activity change below about -80%; inconclusive = no clear call, values can overlap the other calls
Tcruzi prolif: T. cruzi intracellular proliferation inhibitors, primary screen, cell-based, beta-gal Tulahuen parasites, NIH3T3 host, luminescence. T. cruzi beta-gal in NIH3T3, GalScreen luminescence, 90 h. inhibition, % at 8.34 µM. 5.9% of 77,000 active. AID 624255, 2012;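 active = mean inhibition above about 93%, with at least 55% of replicates each passing it, limit read from the data, passing the limit was not always enough; inconclusive = only one of those two conditions holds; inactive = neither condition holds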
C diff HTS: C. difficile growth inhibitors, primary screen, HTS; AID 1259249, 2017; Clostridium difficile clinical isolate growth, OD600, 24 h; hits give low values; 0.25% of 86,000 active; growth activity, negative = inhibition, % at 16 µg/mL (by protocol);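 active = mean growth activity at or below -80% and every replicate also at or below -80%; inconclusive = mean at or below -80% but some replicate above -80%; inactive = mean growth activity above -80%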
Hits are given with their value; 0 = inactive; ? = inconclusive; - = not tested or not shown; ! = not active in a repeat. Sampled rows, rich in hits. Any-hit rate of the full collection: about 6.8%.

SMILES	Pf Dd2 growth	Tcruzi prolif	C diff HTS
COc1ccc(NC(=O)Nc2ccc3c(c2)C(=O)N([C@@H](C)CO)C[C@@H](C)[C@@H](CN(C)S(=O)(=O)c2ccccc2)O3)cc1	0	0	0
O=C(C[C@H]1CC[C@@H]2[C@H](COC[C@@H](O)CN2C(=O)Nc2ccc3c(c2)OCO3)O1)N1CCN(c2ccccc2)CC1	-88	-	0
CC(C)NC(=O)N1CCCCN2[C@H](C1)[C@H](c1ccc(C#Cc3ccccc3F)cc1)[C@@H]2CO	0	0	0
C[C@@H]1CCCCO[C@H](CN(C)Cc2ccccc2)[C@@H](C)CN([C@@H](C)CO)C(=O)c2cc(NC(=O)CCCCCC(=O)Nc3ccccc3N)ccc2O1	0	0	0
C[C@@H]1CCCCO[C@@H](CN(C)S(=O)(=O)c2ccc(F)cc2)[C@H](C)CN([C@@H](C)CO)C(=O)c2cc(NC(=O)Nc3cccc4ccccc34)ccc2O1	0	0	0
COc1ccc(CN(C)C[C@@H]2Oc3ccc(NC(=O)Cc4cn(C)c5ccccc45)cc3C(=O)N([C@@H](C)CO)C[C@H]2C)cc1	0	0	0
O=C(O)C[C@@H]1C[C@@H]2c3cc(NS(=O)(=O)c4ccccc4)ccc3O[C@@H]2[C@@H](CO)O1	0	-	0
Cc1ccc(S(=O)(=O)N(C)C[C@H]2OCCCC[C@@H](C)Oc3ccc(NS(=O)(=O)c4cn(C)cn4)cc3C(=O)N([C@@H](C)CO)C[C@@H]2C)cc1	0	0	0
O=C(Nc1ccccc1)N1CCCCN2[C@@H](CO)[C@H](c3ccc(Br)cc3)[C@@H]2C1	0	0	0
C[C@H]1CN([C@@H](C)CO)C(=O)c2cccc(NC(=O)CCCCCC(=O)Nc3ccccc3N)c2O[C@@H]1CN(C)Cc1ccc(Oc2ccccc2)cc1	-82	-	0
Cc1ccc(S(=O)(=O)Nc2ccc3c(c2)C(=O)N([C@@H](C)CO)C[C@H](C)[C@@H](CN(C)Cc2ccc(C(=O)Nc4ccccc4N)cc2)OCCCC[C@@H](C)O3)cc1	-92.0	-	0
CS(=O)(=O)Nc1ccc2c(c1)[C@H]1C[C@H](CC(=O)NCC3CC3)O[C@H](CO)[C@H]1O2	0	0	-
COc1ccccc1-c1ccccc1[C@H]1[C@H](C#N)N(C(=O)C2CCC2)[C@H]1CO	-84.6	-	0
COc1ccc2c3c(n(C)c2c1)[C@@H](CO)N(C(=O)Nc1ccc(F)cc1)CC31CCN(S(=O)(=O)c2cn(C)cn2)CC1	0	-	0
C[C@@H]1CCCCO[C@H](CN(C)C(=O)Nc2ccc(F)cc2)[C@H](C)CN([C@@H](C)CO)C(=O)c2cc(NS(=O)(=O)c3ccccc3)ccc2O1	-91	0	0
O=C(C[C@H]1C=C[C@H](NC(=O)c2ccc3c(c2)OCO3)[C@H](CO)O1)NCc1ccc(Cl)cc1	0	-	0
C[C@H]1CN([C@@H](C)CO)S(=O)(=O)c2ccc(C#CC3CC3)cc2O[C@H]1CN(C)CC1CCOCC1	0	0	0
CC(C)(C)S(=O)N1Cc2cc(C(=O)NCc3ccc4c(c3)OCO4)nc(-c3cccc(-c4cccc(F)c4)c3)c2[C@@H]1CCO (stereo partly drawn)	0	-	0
C[C@H](CO)N1C[C@H](C)[C@@H](CN(C)Cc2ccccc2C(F)(F)F)OCc2cnnn2CCCC1=O	0	0	0
CO[C@@H]1CN(C)C(=O)c2ccc(NC(=O)c3nc4ccccc4s3)cc2OC[C@H](C)N(Cc2ccncc2)C[C@H]1C	0	-	-
O=C(c1cnccn1)N1CC[C@@H]2[C@@H](CO)Nc3ccc(-c4cccc(F)c4)cc3[C@@H]21	0	0	0
COc1ccc(C#Cc2ccc3c(c2)[C@H]2[C@H](CCN2Cc2nccs2)[C@H](CO)N3)cc1	-85	-	0
C[C@@H]1CN([C@H](C)CO)C(=O)CCCn2cc(nn2)CO[C@H]1CN(C)Cc1cccnc1	0	0	-
O=C(Nc1ccc(F)cc1)N1CCCCN2[C@H](CO)[C@@H](c3ccc(-c4ccncc4)cc3)[C@@H]2C1	0	0	0
CCCNC(=O)Nc1ccc2c(c1)C(=O)N(C)C[C@@H](OC)[C@H](C)CN(C(=O)C1CCOCC1)[C@@H](C)CO2	-87	0	-
SMILES	Pf Dd2 growth	Tcruzi prolif	C diff HTS
COc1ccc(NC(=O)N2CCCCN3[C@H](C2)[C@H](c2ccc(C4=CCCC4)cc2)[C@@H]3CO)cc1	0	0	0
C[C@@H]1CCCCO[C@@H](CN(C)Cc2ccc(Cl)c(Cl)c2)[C@H](C)CN([C@H](C)CO)C(=O)c2cc(NC(=O)c3ccccc3)ccc2O1	-81	-	0
COc1cccc(C(=O)Nc2ccc3c(c2)C(=O)N(C)[C@H]2CC[C@H](CC(=O)NCC4CC4)O[C@H]2CO3)c1	0	0	0
C[C@@H]1CCCCO[C@@H](CN(C)C(=O)C2CCCCC2)[C@H](C)CN([C@@H](C)CO)C(=O)c2cc(NC(=O)Nc3ccccc3)ccc2O1	0	0	0
CO[C@@H]1CN(C)C(=O)c2cc(NC(=O)c3ccc(Oc4ccccc4)cc3)ccc2OC[C@H](C)NC[C@H]1C	0	0	0
Cc1ccc(S(=O)(=O)N(C)C[C@H]2OCCCC[C@H](C)Oc3ccc(NS(=O)(=O)c4cccs4)cc3C(=O)N([C@@H](C)CO)C[C@H]2C)cc1	-85.0	0	-
C[C@H](CO)N1C[C@H](C)[C@H](CN(C)Cc2ccc3c(c2)OCO3)Oc2ccc(NC(=O)CCC(F)(F)F)cc2C1=O	0	0	0
O=C(Cc1ccccc1)N1CC[C@@H]2[C@H]1c1cc(-c3cccc(F)c3)ccc1N[C@@H]2CO	0	0	0
C[C@@H]1CCCCO[C@@H](CN(C)CC2CCCCC2)[C@@H](C)CN([C@H](C)CO)C(=O)c2cc(N(C)C)ccc2O1	0	0	0
COc1ccc(NC(=O)N(C)C[C@H]2OCCCC[C@H](C)Oc3ccc(NC(=O)Nc4ccc5c(c4)OCO5)cc3C(=O)N([C@@H](C)CO)C[C@H]2C)cc1	0	-	0
C[C@@H]1CN([C@@H](C)CO)C(=O)c2cc(NC(=O)c3ccncc3)ccc2O[C@H]1CN(C)Cc1ccncc1	0	0	0
C[C@H](CO)N1C[C@H](C)[C@H](CN(C)C(=O)Cc2ccncc2)Oc2cc(C#Cc3ccccc3F)ccc2S1(=O)=O	0	-	0
Cc1ccc(S(=O)(=O)N(C)C[C@@H]2OCCCC[C@H](C)Oc3ccc(NC(=O)Nc4ccc(F)cc4)cc3C(=O)N([C@@H](C)CO)C[C@@H]2C)cc1	-83	-	-
C[C@@H]1CN([C@@H](C)CO)C(=O)c2cc(NC(=O)CCCCCC(=O)Nc3ccccc3N)ccc2O[C@@H]1CN(C)Cc1ccc2c(c1)OCO2	0	-	0
C[C@@H]1CN([C@@H](C)CO)S(=O)(=O)c2ccc(-c3ccncc3)cc2O[C@@H]1CN(C)C(=O)CC1CC1	0	0	0
COc1cccc(S(=O)(=O)N(C)C[C@@H]2Oc3ncc(C#CCC(C)C)cc3C(=O)N([C@@H](C)CO)C[C@@H]2C)c1	0	0	0
C[C@@H]1CN([C@H](C)CO)C(=O)c2cccc(NC(=O)Nc3ccccc3)c2O[C@@H]1CN(C)Cc1ccc(Cl)c(Cl)c1	-86	0	0
CO[C@@H]1CN(C)C(=O)c2cc(NC(=O)c3ccno3)ccc2OC[C@H](C)N(S(C)(=O)=O)C[C@H]1C	0	-	0
C[C@H]1CCCCO[C@H](CN(C)S(=O)(=O)c2ccc(Cl)cc2)[C@@H](C)CN([C@@H](C)CO)C(=O)c2cc(NC(=O)Nc3ccccc3)ccc2O1	?	0	-
C[C@@H]1CN([C@@H](C)CO)C(=O)c2cccc(NC(=O)CCCCCC(=O)Nc3ccccc3N)c2O[C@H]1CN(C)Cc1ccc2c(c1)OCO2	-88	-	0
